Out of some 310,000 compounds screened, about 14,000 (4.5%) showed an effect of 50% or more. Effects have a minus sign here. What follows is part of a selection rich in strong results, with near analogues and random picks from the rest.
target: human ether-à-go-go-related gene (hERG) potassium channel (human, UniProt Q12809); assay: primary screen, population patch clamp on CHO cells stably expressing hERG; higher = less effect of the substance
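Also: peak tail current of the secondary pulse compared with the same well before compound.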

human ether-à-go-go-related gene (hERG) potassium channel, sequence (Q12809 whole entry, looked up): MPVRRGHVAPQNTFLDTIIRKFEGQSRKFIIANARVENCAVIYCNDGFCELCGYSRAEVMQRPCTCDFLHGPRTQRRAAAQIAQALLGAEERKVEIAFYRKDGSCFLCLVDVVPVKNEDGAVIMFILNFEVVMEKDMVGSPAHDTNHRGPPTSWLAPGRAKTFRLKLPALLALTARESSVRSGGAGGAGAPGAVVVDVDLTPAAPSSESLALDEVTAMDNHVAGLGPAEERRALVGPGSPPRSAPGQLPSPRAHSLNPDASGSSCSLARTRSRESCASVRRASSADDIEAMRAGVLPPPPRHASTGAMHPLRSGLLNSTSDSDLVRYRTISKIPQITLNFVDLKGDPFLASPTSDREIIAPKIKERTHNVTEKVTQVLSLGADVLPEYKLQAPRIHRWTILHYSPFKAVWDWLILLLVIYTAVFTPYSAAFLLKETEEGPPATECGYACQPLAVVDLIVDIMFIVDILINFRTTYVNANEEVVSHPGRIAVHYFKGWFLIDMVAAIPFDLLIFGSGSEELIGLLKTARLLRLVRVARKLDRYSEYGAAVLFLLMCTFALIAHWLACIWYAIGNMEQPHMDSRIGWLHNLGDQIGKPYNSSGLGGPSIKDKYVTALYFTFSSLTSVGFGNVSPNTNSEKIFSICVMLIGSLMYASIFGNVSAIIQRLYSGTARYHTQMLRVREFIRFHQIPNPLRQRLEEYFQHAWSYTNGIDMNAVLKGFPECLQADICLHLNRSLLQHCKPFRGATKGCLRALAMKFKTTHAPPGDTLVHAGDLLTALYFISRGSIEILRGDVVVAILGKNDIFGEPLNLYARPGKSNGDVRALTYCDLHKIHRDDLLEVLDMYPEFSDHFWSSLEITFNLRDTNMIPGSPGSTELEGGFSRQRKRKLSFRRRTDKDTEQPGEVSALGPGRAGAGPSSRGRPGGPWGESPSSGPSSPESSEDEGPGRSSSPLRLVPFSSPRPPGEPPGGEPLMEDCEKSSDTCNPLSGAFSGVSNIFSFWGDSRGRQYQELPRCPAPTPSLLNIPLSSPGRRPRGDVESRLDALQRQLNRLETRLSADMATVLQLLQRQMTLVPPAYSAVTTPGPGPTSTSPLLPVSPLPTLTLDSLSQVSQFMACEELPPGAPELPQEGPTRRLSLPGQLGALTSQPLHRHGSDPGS

Row | Compound | hERG current change (%, negative = inhibition) at 10uM [%]
1 | Cc1nc2c3ccccc3nc(NNC(=O)CCC(=O)N3CCN(c4ccccc4)CC3)n2n1 | -28.5
2 | Cc1ccc(-c2nc(CSCC(=O)N3CCN(C(=O)c4ccco4)CC3)c(C)o2)cc1 | -32.7
3 | COc1ccccc1CNC(=O)c1oc2ccc(S(=O)(=O)N3CCCC3)cc2c1C | -4.46
4 | CC1(C)Cc2cccc(OCC(=O)N3CCN(c4cccc(C(F)(F)F)c4)CC3)c2O1 | 1.57
5 | O=C(CSc1ccccc1)Nc1cccc(S(=O)(=O)N2CCOCC2)c1 | -25.4
6 | COc1ccc(N(C(=O)c2ccc(S(=O)(=O)N3CCCC3)cc2)C2C=CS(=O)(=O)C2)cc1 (centres unmarked) | -31.9
7 | CC(C)c1c(C(=O)N/N=C/c2ccc(-c3ccccc3)cc2)nnn1-c1nonc1N | 26.6
8 | CCN(Cc1ccccc1)C(=O)c1oc2ccc(S(=O)(=O)N3CCOCC3)cc2c1C | -6.06
9 | COc1ccc(C(=O)Nc2ccc(N3CCOCC3)cc2)cc1S(=O)(=O)NC1CCCC1 | 13.1
10 | COc1cccc(CNC(=O)CN2CCC(c3nc4ccc(C)cc4[nH]3)CC2)c1 | -68.4
11 | Cc1cccc(NC(=O)CNC(=O)COc2ccc(-c3ccc(C#N)cc3)cc2)c1C | 4.86
12 | COc1ccc(/C=N/Nc2cc(C)nc3ccccc23)cc1 | -63.3
13 | CCCCN(CC)CCCNC(=O)c1ccc(CS(=O)(=O)c2ccccc2C)o1 | -35.2
14 | CCC(=O)N1N=C(c2ccc(NS(C)(=O)=O)cc2)CC1c1ccc(N(C)C)cc1 (centres unmarked) | -66.2
15 | CCCSc1nc(-n2ncc(C#N)c2N)c2c3c(sc2n1)CCC(C)C3 (centres unmarked) | 5.45
16 | Cc1ccccc1N(C)C(=O)C1CCCN(c2ncnc3c2nc2n3CCCCC2)C1 (centres unmarked) | -7.96
17 | O=C(C1CCCN(S(=O)(=O)c2ccc(Cl)cc2)C1)N(Cc1cccs1)C1CC1 (centres unmarked) | -63
18 | CCC(C)(C)n1nnnc1C(C(C)C)N1CCC(C(N)=O)CC1 (centres unmarked) | 10.4
19 | O=C(NCc1ccco1)c1cccc(S(=O)(=O)N2CCCCC2)c1 | -24.7
20 | C=CCN1C(=O)/C(=C\c2ccc(Oc3nc(N4CCOCC4)nc(N4CCOCC4)n3)c(OC)c2)SC1=S | 15.9
21 | Cc1ccccc1-c1nc(SCc2cccnc2)c2c(=O)n(C)c(=O)n(C)c2n1 | 10.5
22 | COC(=O)c1c(NC(=O)COC(=O)c2ccc(NC(=O)CC#N)cc2)sc2c1CCCCC2 | 17.6

Row | Compound | hERG current change (%, negative = inhibition) at 10uM [%]
23 | CC(=O)c1ccc(OCc2cc(=O)n3ccsc3n2)cc1 | -1.4
24 | Cc1ccc(C(=O)NCCCN2CCN(CCCNC(=O)c3ccc(C)cc3)CC2)cc1 | -67.5
25 | Cc1ccc2oc(C(=O)Nc3cc(C)on3)c(C)c2c1 | -1.98
26 | Cl.OCCN1CCN(CC(O)COc2ccc3c(c2)OCO3)CC1 (centres unmarked) | 12.7
27 | CCc1ccc(-c2ccc(SCc3ccccn3)nn2)cc1 | 3.91
28 | CCc1nc2ccccc2n1CC(=O)N1CCN(Cc2ccccc2)CC1 | -61.5
29 | CCCOC(=O)c1ccc(O)cc1 | 16.5
30 | CC(SCc1ccccc1)C(=O)NC1CCCC1 (centres unmarked) | 3.27
31 | COCCCn1cc(C(=O)c2cc(OC)ccc2OCC(=O)Nc2cc(C)on2)cc(C#N)c1=O | -53
32 | O=C(Cc1ccccc1[N+](=O)[O-])Nc1ccccc1C(=O)N1CCCC1 | 23.2
33 | CSc1ccccc1OCc1cc(C(=O)N2CCC(Oc3cccnc3)CC2)no1 | -37.4
34 | CCOC(=O)SC1=N/C(=C\c2ccc(N(C)C)cc2)C(=O)S1 | 14.9
35 | Cc1cc(N2CCN(C(=O)c3ccco3)CC2)n2ncc(-c3ccccc3)c2n1 | -50.5
36 | O=C(O)C1CC(=O)N(c2ccc(Br)cc2)C1 (centres unmarked) | 4.94
37 | O=C(c1ccc2c(c1)OCO2)C1CCCN(CC2CCCCC2)C1 (centres unmarked) | -71.8
38 | COc1cccc(OCC(O)CN2CCN(C)CC2)c1.O=C(O)C(=O)O (centres unmarked) | 16.2
39 | CCN(CC(=O)NCc1cccs1)C(=O)/C=C/c1ccc(Cl)c(Cl)c1 | -41.1
40 | O=C(Nc1ccc2c(c1)CCC2)C1CCCN(c2ncccn2)C1 (centres unmarked) | -2.53
41 | COCc1ccc(CN2CCCC(CO)(Cc3cccc(Cl)c3)C2)o1 (centres unmarked) | -46.1
42 | CS(=O)(=O)Nc1cccc(C2=NN(C(=O)c3ccco3)C(c3ccco3)C2)c1 (centres unmarked) | -2.88
43 | Cc1ccc(C)c2[nH]c(=O)c(C(c3nnnn3CCc3ccccc3)N3CCOCC3)cc12 (centres unmarked) | -59.4
44 | COCCOC(=O)C1=C(C)N=C2SCCC(=O)N2C1c1cccs1 (centres unmarked) | 13.8

Row | Compound | hERG current change (%, negative = inhibition) at 10uM [%]
45 | COc1ccc(C(=O)N/C(=C\c2cn(C)c3ccccc23)C(=O)N2CCN(C)CC2)cc1 | -7.61
46 | COC(=O)c1ccc(N=Cc2c(C(F)(F)F)[nH][nH]c2=O)cc1 | 27.2
47 | CCN(CC)CCNc1ncnc2c1[nH]c1ccc(OC)cc12 | -63.4
48 | Cc1ccc(-n2cc(-c3ccc([N+](=O)[O-])cc3)[nH]c2=S)c(C)c1 | -51.3
49 | CC(NC(=O)/C=C/c1ccco1)c1nc2ccccc2n1Cc1cccc(Cl)c1 (centres unmarked) | -67.2
50 | COc1cccc(NC(=S)N(CCCN2CCCC(C)C2)Cc2cccs2)c1 (centres unmarked) | -67.4
51 | O=C(C[n+]1cccc2ccccc21)c1ccc(NC(=O)c2ccccc2)cc1.[Br-] | 8.45
52 | CCCc1cc(=O)oc2cc(C)cc(OCC(=O)NCc3cccnc3)c12 | -44.4
53 | COc1ccc(C(=O)Nc2nc3ccccc3s2)cc1OC | -65.8
54 | COCC(C)n1c(C)cc(C(=O)CSc2nnnn2C2CCCC2)c1C (centres unmarked) | -33.2
55 | COCCCNC(=O)C(=O)N/N=C/c1ccc(OCC(=O)Nc2cccc(Cl)c2C)c(OC)c1 | -0.6
56 | CCOCCc1nnc(NC(=O)C2CC(=O)N(c3ccc(OCC)cc3)C2)s1 (centres unmarked) | -18.1
57 | Fc1ccc2c(c1)Sc1ccc(Cl)cc1CC2N1CCN(CCC2OCCO2)CC1 (centres unmarked) | -8.68
58 | O=[N+]([O-])c1ccc(N2CCNCC2)cc1NCC1CCCO1 (centres unmarked) | -22.1
59 | CC12CCC(C(=O)Nc3nc4ccc(Br)cc4s3)(OC1=O)C2(C)C (centres unmarked) | -2.78
60 | Cc1cccc(-n2ccnc2CN2CCN(C(C)C)C(CCO)C2)c1 (centres unmarked) | -12.3
61 | CCCCNC(=O)c1cn(CC)c2ccc(S(=O)(=O)N3CCCCCC3)cc2c1=O | 7.01
62 | CCNC(=O)/C(C#N)=C/c1c(N2CCCCCC2)nc2ccccn2c1=O | -9.13
63 | COc1ccc(CNC(=O)COC(=O)/C=C/c2cccc(Br)c2)cc1OC | 30.1
64 | Cc1cc(N)n(C2CCN(C)CC2)n1 | 1.99
65 | Cc1cccc(NC(=O)CCC(=O)c2cccs2)n1 | 12
66 | CN1CCc2c(sc(NC(=O)c3ccc4ccccc4c3)c2C(N)=O)C1.Cl | -5.05

Row | Compound | hERG current change (%, negative = inhibition) at 10uM [%]
67 | COc1ccc(Cc2nc3ccc(C(=O)N4CCCCC4CCO)cc3o2)cc1 (centres unmarked) | 4.93
68 | COc1ccc(C[C@H]2CN3C(=NC[C@@H]3Cc3ccc(O)cc3)N2C[C@H](C)NC(=O)c2ccc(C)c(Br)c2)cc1 | -77.9
69 | CCCCCCCC1CC(/C(C)=N/NC(N)=O)OC1=O (centres unmarked) | -45.3
70 | COC(=O)c1ccc(N2CCN(C(=O)c3ccccc3)CC2)c(NC(C)=O)c1 | -39.8
71 | O=C(CSc1ncccc1-c1nc2ccccc2[nH]1)N1CCCCC1 | -16.3
72 | CCOC(=O)N1CCN(C(=O)C2CCN(S(=O)(=O)c3ccc(Br)s3)CC2)CC1 | -35.2
73 | CC1CCN(CCCNC(=O)COc2cc(=O)n(C)c3ccccc23)CC1 | 8.58
74 | Brc1ccc(OCc2ccccc2)c(CNCc2ccncc2)c1.Cl | -19.9
75 | Cc1cccc(C(CC(=O)N2CCCC2)c2ccccc2)c1O (centres unmarked) | -19.4
76 | COc1ccc(Nc2cc(C)nc3ncnn23)cc1Cl | -39.5
77 | O=C(OCCCN=C1NS(=O)(=O)c2ccccc21)C1CC(=O)N(c2ccc(Cl)cc2)C1 (centres unmarked) | -58.7
78 | Cc1ccc(C2NC(=S)NC3=C2N2CCC3CC2)cc1 (centres unmarked) | 1.2
79 | Cc1cccc(OCC(=O)OCC(=O)N2CCN(C(=O)c3ccco3)CC2)c1C | -31.8
80 | O=C(CCCc1ccccc1)Nc1ccc(Br)cc1F | 14.4
81 | COc1ccc(Cc2ccc(OC)c(N)c2)cc1N | -52.6
82 | Cc1cccn2cc(CCNS(=O)(=O)c3ccc([N+](=O)[O-])cc3)nc12 | -22.7
83 | Cc1cc(C)n2cc(CSc3nnnn3C)nc2n1 | 2.06
84 | CCn1cc(C(=O)NCC(OC)OC)c(=O)c2cc(S(=O)(=O)N(C)C3CCCCC3)ccc21 | -44.2
85 | CCC(=O)c1ccc(OCC(O)CNC(C)c2ccccc2)cc1 (centres unmarked) | -14.7
86 | CN(C)S(=O)(=O)N1CCCC(C(=O)c2ccc(-c3ccccc3)c(F)c2)C1 (centres unmarked) | 7.39

Reference: paper PMC4336329 (PLoS ONE, 2015)
